“And” between values parts separate entries of the source, which are not always exact repeats. Identical values can stand only once. Hit rate of the full screen: of about 5,500 compounds, about 2,000 (36%) were called active. Inconclusive results (about 18%) are left out. Rule as the data show it: active = normalized growth mostly below about 0.91 (no sharp cut-off); inconclusive = no clear call, values can overlap the other calls; inactive = mostly above about 0.92. The list shows a part of the results. Some structures have more than one record in an assay (separate samples or runs), and their calls can disagree.
Experiment: chemical genetic growth profiling, strain panel (AID 1159580);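 also: tested at 20 µM; growth read once vehicle control cultures reached saturation at 30 °C; 1 = growth at the plate median or of vehicle wells; lower values mean less growth of the strain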
Details: growth OD

Measured: normalized growth

Oc1ccc(O)cc1
active: S. cerevisiae deletion strains, locus YBR021W, strain FUR4, stronger effect = lower value 0.688 | S. cerevisiae deletion strains, locus YGR229C, strain SMI1, stronger effect = lower value 0.637 | S. cerevisiae deletion strains, locus YGR252W, strain gcn5, stronger effect = lower value 0.765 | S. cerevisiae deletion strains, locus YNL307C, strain MCK1, stronger effect = lower value 0.794
inactive: S. cerevisiae deletion strains, locus YAL040C, strain CLN3, stronger effect = lower value 1.1 | S. cerevisiae deletion strains, locus YBR229C, strain ROT2, stronger effect = lower value 1.02 | S. cerevisiae deletion strains, locus YCL029C, strain bik1, stronger effect = lower value 1.04 | S. cerevisiae deletion strains, locus YCL061C, strain MRC1 (second series), stronger effect = lower value 0.978 | S. cerevisiae deletion strains, locus YDL035C, strain GPR1, stronger effect = lower value 0.9 | S. cerevisiae deletion strains, locus YDL074C, strain BRE1, stronger effect = lower value 0.96 | S. cerevisiae deletion strains, locus YDL101C, strain DUN1, stronger effect = lower value 1.02 | S. cerevisiae deletion strains, locus YDL134C, strain PPH21, stronger effect = lower value 0.987 | S. cerevisiae deletion strains, locus YDL185W, strain tfp1, stronger effect = lower value 1.01 | S. cerevisiae deletion strains, locus YDL192W, strain arf1, stronger effect = lower value 1.02 | S. cerevisiae deletion strains, locus YDR101C, strain arx1, stronger effect = lower value 1.03 | S. cerevisiae deletion strains, locus YDR150W, strain NUM1, stronger effect = lower value 1.01 and 0.953 | S. cerevisiae deletion strains, locus YDR162C, strain NBP2, stronger effect = lower value 0.987 | S. cerevisiae deletion strains, locus YDR318W, strain mcm21, stronger effect = lower value 1 | S. cerevisiae deletion strains, locus YDR363W, strain ESC2, stronger effect = lower value 0.997 | S. cerevisiae deletion strains, locus YDR388W, stronger effect = lower value 0.999 | S. cerevisiae deletion strains, locus YDR502C, strain sam2, stronger effect = lower value 1.02 | S. cerevisiae deletion strains, locus YEL061C, strain CIN8, stronger effect = lower value 1.02 | S. cerevisiae deletion strains, locus YER002W, strain NOP16, stronger effect = lower value 1 | S. cerevisiae deletion strains, locus YER110C, stronger effect = lower value 1.04 | S. cerevisiae deletion strains, locus YER155C, strain BEM2, stronger effect = lower value 1.02 | S. cerevisiae deletion strains, locus YER167W, strain BCK2, stronger effect = lower value 0.926 | S. cerevisiae deletion strains, locus YGL078C, strain dbp3, stronger effect = lower value 1.03 | S. cerevisiae deletion strains, locus YGL086W, strain mad1, stronger effect = lower value 0.985 | S. cerevisiae deletion strains, locus YGL248W, strain PDE1, stronger effect = lower value 0.975 | S. cerevisiae deletion strains, locus YGR078C, strain PAC10, stronger effect = lower value 0.858 and 1.01 | S. cerevisiae deletion strains, locus YGR135W, strain pre9, stronger effect = lower value 0.964 | S. cerevisiae deletion strains, locus YHR030C, strain SLT2, stronger effect = lower value 1 and 1.03 | S. cerevisiae deletion strains, locus YHR079C, strain IRE1 (second series), stronger effect = lower value 1 | S. cerevisiae deletion strains, locus YHR079C, strain IRE1, stronger effect = lower value 1.05 | S. cerevisiae deletion strains, locus YHR094C, strain hxt1, stronger effect = lower value 1.01 | S. cerevisiae deletion strains, locus YHR129C, strain ARP1, stronger effect = lower value 1.01 | S. cerevisiae deletion strains, locus YHR200W, strain rpn10, stronger effect = lower value 1 | S. cerevisiae deletion strains, locus YIL066C, strain RNR3, stronger effect = lower value 0.993 | S. cerevisiae deletion strains, locus YIL073C, strain SPO22, stronger effect = lower value 0.82 | S. cerevisiae deletion strains, locus YIL125W, strain kgd1, stronger effect = lower value 1.03 | S. cerevisiae deletion strains, locus YIR030C, strain dcg1, stronger effect = lower value 1.06 | S. cerevisiae deletion strains, locus YJL095W, strain BCK1, stronger effect = lower value 0.968 and 1.01 | S. cerevisiae deletion strains, locus YJL134W, strain LCB3, stronger effect = lower value 1.02 | S. cerevisiae deletion strains, locus YJL168C, strain set2, stronger effect = lower value 1.02 | S. cerevisiae deletion strains, locus YJL187C, strain SWE1 (second series), stronger effect = lower value 1.01 | S. cerevisiae deletion strains, locus YJR043C, strain POL32, stronger effect = lower value 0.86 | S. cerevisiae deletion strains, locus YJR066W, strain TOR1, stronger effect = lower value 1.02 | S. cerevisiae deletion strains, locus YJR075W, strain HOC1, stronger effect = lower value 0.951 | S. cerevisiae deletion strains, locus YKL009W, strain mrt4, stronger effect = lower value 1.03 | S. cerevisiae deletion strains, locus YKL068W, stronger effect = lower value 1.01 | S. cerevisiae deletion strains, locus YKL085W, strain MDH1 (second series), stronger effect = lower value 1.02 | S. cerevisiae deletion strains, locus YKL085W, strain MDH1, stronger effect = lower value 1.02 | S. cerevisiae deletion strains, locus YKL190W, strain CNB1, stronger effect = lower value 1 | S. cerevisiae deletion strains, locus YKR001C, strain vps1, stronger effect = lower value 0.927 | S. cerevisiae deletion strains, locus YLR039C, strain RIC1, stronger effect = lower value 0.904 | S. cerevisiae deletion strains, locus YLR058C, strain SHM2, stronger effect = lower value 1.01 | S. cerevisiae deletion strains, locus YLR102C, strain apc9, stronger effect = lower value 1.03 | S. cerevisiae deletion strains, locus YLR113W, strain HOG1, stronger effect = lower value 1.04 | S. cerevisiae deletion strains, locus YLR262C, strain YPT6, stronger effect = lower value 0.843 | S. cerevisiae deletion strains, locus YLR268W, strain sec22, stronger effect = lower value 0.98 | S. cerevisiae deletion strains, locus YLR330W, strain CHS5, stronger effect = lower value 1.01 | S. cerevisiae deletion strains, locus YLR342W, strain FKS1 (second series), stronger effect = lower value 0.801 | S. cerevisiae deletion strains, locus YLR371W, strain rom2, stronger effect = lower value 1.03 | S. cerevisiae deletion strains, locus YLR418C, strain cdc73, stronger effect = lower value 0.845 | S. cerevisiae deletion strains, locus YML016C, strain PPZ1, stronger effect = lower value 1.01 | S. cerevisiae deletion strains, locus YML032C, strain rad52, stronger effect = lower value 0.937 | S. cerevisiae deletion strains, locus YML124C, strain tub3, stronger effect = lower value 1.03 | S. cerevisiae deletion strains, locus YMR078C, strain ctf18, stronger effect = lower value 1.04 | S. cerevisiae deletion strains, locus YMR223W, strain ubp8, stronger effect = lower value 0.996 | S. cerevisiae deletion strains, locus YMR263W, strain SAP30, stronger effect = lower value 0.989 | S. cerevisiae deletion strains, locus YMR307W, strain GAS1, stronger effect = lower value 0.716 and 0.967 | S. cerevisiae deletion strains, locus YNL067W, strain RPL9B, stronger effect = lower value 0.933 | S. cerevisiae deletion strains, locus YNL128W, strain TEP1, stronger effect = lower value 1.02 | S. cerevisiae deletion strains, locus YNL153C, strain GIM3, stronger effect = lower value 0.995 | S. cerevisiae deletion strains, locus YNL175C, strain NOP13, stronger effect = lower value 1 | S. cerevisiae deletion strains, locus YNL183C, strain NPR1, stronger effect = lower value 1.03 | S. cerevisiae deletion strains, locus YNL197C, strain WHI3, stronger effect = lower value 1.01 | S. cerevisiae deletion strains, locus YNL224C, strain SQS1, stronger effect = lower value 1.02 | S. cerevisiae deletion strains, locus YNL233W, strain BNI4, stronger effect = lower value 0.985 | S. cerevisiae deletion strains, locus YNL250W, strain rad50, stronger effect = lower value 1.03 | S. cerevisiae deletion strains, locus YNL271C, strain bni1, stronger effect = lower value 1.05 | S. cerevisiae deletion strains, locus YNL298W, strain CLA4, stronger effect = lower value 1.04 | S. cerevisiae deletion strains, locus YNL322C, strain KRE1, stronger effect = lower value 1.02 | S. cerevisiae deletion strains, locus YNR052C, strain pop2, stronger effect = lower value 1.04 | S. cerevisiae deletion strains, locus YOL006C, strain TOP1, stronger effect = lower value 0.636 | S. cerevisiae deletion strains, locus YOL012C, strain htz1 0.667 | S. cerevisiae deletion strains, locus YOL147C, strain pex11, stronger effect = lower value 1.03 | S. cerevisiae deletion strains, locus YOR061W, strain CKA2, stronger effect = lower value 1.01 | S. cerevisiae deletion strains, locus YOR069W, strain VPS5, stronger effect = lower value 1.01 | S. cerevisiae deletion strains, locus YOR083W, strain WHI5 (second series), stronger effect = lower value 0.893 | S. cerevisiae deletion strains, locus YOR136W, strain idh2, stronger effect = lower value 1.03 | S. cerevisiae deletion strains, locus YOR144C, strain elg1, stronger effect = lower value 1.02 | S. cerevisiae deletion strains, locus YOR184W, strain ser1, stronger effect = lower value 0.979 | S. cerevisiae deletion strains, locus YOR231W, strain MKK1, stronger effect = lower value 1.06 | S. cerevisiae deletion strains, locus YOR316C, strain cot1, stronger effect = lower value 1.03 | S. cerevisiae deletion strains, locus YPL055C, strain LGE1, stronger effect = lower value 0.851 | S. cerevisiae deletion strains, locus YPL241C, strain CIN2, stronger effect = lower value 1.01 and 1 | S. cerevisiae deletion strains, locus YPL256C, strain CLN2, stronger effect = lower value 1.08 | S. cerevisiae deletion strains, locus YPR119W, strain clb2, stronger effect = lower value 1.04 | S. cerevisiae deletion strains, locus YPR141C, strain kar3, stronger effect = lower value 1.03 | S. cerevisiae deletion strains, locus YPR163C, strain tif3, stronger effect = lower value 1 | S. cerevisiae deletion strains, locus YPR167C, strain met16, stronger effect = lower value 1.02 | S. cerevisiae deletion strains, strain wtn01, stronger effect = lower value 0.999 | S. cerevisiae strains, strain wild type, stronger effect = lower value 1.01
0.989 (inactive) and 0.9 (active): S. cerevisiae deletion strains, locus YAL013W, strain DEP1, stronger effect = lower value

Source: PubChem BioAssay AID1159580 (chemical genetic matrix, 2015)
